Bioassay records deposited in PubChem BioAssay by The Scripps Research Institute Molecular Screening Center.
TTR transcr act: TTR transcription activators in neuroblastoma reporter cells, primary screen, cell-based, luminescence, SH-SY5Y, TTR promoter Gaussia luciferase; 100% = recombinant luciferase protein wells; activation, % at 16.7 µM; 1.3% of 92,000 active;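 active = activation above the mean of all tested compounds plus 3 SD, cut at about 9.5% in these data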;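 note: cells exposed to compounds for one day before reading; 0% = median of all test compound wells on the plate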
TTR inh HuH7: TTR promoter reporter inhibitors in hepatoma cells, counter-screen for TTR transcription activator project, cell-based, luminescence, HuH7 hepatoma; shares compounds with TTR transcr act; HuH7 TTR promoter-Gaussia luciferase reporter; inhibition, % at 16.7 µM; 4% of 1,100 active;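 active = average inhibition above the solvent-only control wells' mean plus 3 SD, cut at about 15% in these data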;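 note: 0% = cells with DMSO only and 100% = cells with inhibitor control FD; inhibitors lower well luminescence so higher value means more inhibition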
TTR act confirm: TTR transcription activators, retest, confirmation, cell-based, luminescence, SH-SY5Y, triplicate. shares compounds with TTR transcr act. SHSY5Y TTR promoter Gaussia luciferase; 100% = purified Lucia enzyme wells, no cells. activation, % at 16.7 µM. 1,100 tested, under 10 active. AID 1117280, 2014;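 active = mean activation above a set limit taken from the earlier primary screen, cut at about 11% in these data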;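 note: 0% = DMSO-treated cells and 100% = recombinant Lucia luciferase without cells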
* = called active by the depositor. This is one part of a sample in which hits are shown more often than they occur.

SMILES	TTR transcr act	others
O=S1(=O)c2c(F)cccc2O[C@@H](COCc2ccccc2)CN1CCc1ccc(F)cc1	0.3
CC(C)C(C)(C#N)NC(=O)CSc1ncnc2sc(-c3ccccc3)cc12 (centres undefined)	-1.4
CCCCc1c(CCC)c(=N)c2ccccc2n1C	-1.4
COc1cccc(-n2nnc3c(=O)n(CC(=O)Nc4cc(C)on4)cnc32)c1	0.8
CCc1ccccc1NC(=O)C1CCCN1S(=O)(=O)c1ccc(-c2ccc(=O)[nH]n2)s1 (centres undefined)	0.9
COc1cccc(C(=O)Nc2nc(-c3ccncc3)cs2)c1	-0.9
CCOC(=O)CSc1nnc(-c2ccc(OC)cc2)n1CC	-0.9
CC(=O)NC1(NC(C)=O)CCN(C)C(c2ccccc2)C1C (centres undefined)	14.8*	TTR inh HuH7=-6.3;TTR act confirm=-0.5
Cc1ccc(N2C(=O)C3CCCN3C2=S)cc1 (centres undefined)	-0.3
COc1ccc(-c2nc3cc(C)c(Br)c(C)n3c2CC2CCCCC2)cc1OC	2.3
O=C(Nc1ccc2c(c1)OCO2)c1cncc(Br)c1	10.6*	TTR inh HuH7=-2.8;TTR act confirm=0.1
CCCc1nc2cc(C)c(Br)c(C)n2c1CC1CCCCC1	-1.6
Clc1cccc(CNC2CCC23CCCCC3)c1 (centres undefined)	0.6
COc1cc(C(=O)N2CCN(C(=O)c3ccco3)CC2)cc(OC)c1OC	-3.2
C[C@@H]1CN([C@H](C)CO)C(=O)CCCn2cc(nn2)CO[C@H]1CN(C)C(=O)c1ccncc1	0.4
COc1ccc(C2Nc3ccccc3C(=O)N2Cc2cccnc2)cc1COc1c(C)cccc1C (centres undefined)	-1.6
O=C(Cc1ccc(Cl)cc1)Nc1cccc(-c2nnc(-c3ccco3)o2)c1	-0.4
COC(=O)c1cccc(N2C(=O)C[C@](Sc3ccc(C)cc3)(C(=O)OC)[C@H]2c2ccccc2)c1	-0.4
S=c1[nH]nc(COc2ccccc2)n1/N=C/c1cccc(Br)c1	-0.8
Oc1ccccc1NCC(O)Cn1ccc2ccccc21 (centres undefined)	11.2*	TTR inh HuH7=4.6;TTR act confirm=-1.0
CC(C)N1CCc2c(-c3nc4ccccc4s3)csc2C1	-0.8
COC(=O)[C@H](CCSC)NC(=O)NCCc1ccc(F)cc1	1.3
O=S(=O)(NCCc1csc(-c2cccnc2)n1)c1cccc(F)c1	2.4
COC(=O)[C@]12C[C@H](CC(=O)N3CCC(c4ccccc4)CC3)C(=O)N(Cc3ccc(Cl)cc3Cl)C1=C[C@H](C(C)(C)C)O[C@@H]2C	1.2
COc1ccc(CC2CCN(c3ncnc4sccc34)CC2)cc1	-3.7
SMILES	TTR transcr act	others
CCCCCn1nnnc1C1(C)Cn2nccc2C(=O)N1Cc1ccco1 (centres undefined)	1.7
Cc1cccc(N2O[C@H]3C=C[C@@H]2C3)n1	-0.8
CCSc1nc2sc3c(c2c(=O)n1-c1ccccc1C)CCN(C)C3	-1.3
O=C(NCC(c1ccco1)N1CCOCC1)c1ccc(F)c(F)c1 (centres undefined)	1.0
Cc1cc(C)c(N(CC(=O)NCc2ccccc2)C(=O)c2csnn2)c(C)c1	0.0
CCc1ccc(C(=O)NNC(=O)CCc2nc3ccccc3c(=O)[nH]2)cc1	0.0
Cc1ccc(-c2nc3cc(C)c(Br)c(C)n3c2CC2CCCCC2)cc1	9.8*	TTR inh HuH7=-9.2;TTR act confirm=-0.2
COc1cccc(C(=O)NOCc2ccc(C)cc2)c1OC	9.7*	TTR inh HuH7=-7.1;TTR act confirm=-0.7
O=C(NCCCNC(=O)c1ccccn1)c1ccc(Cl)cc1	-0.9
Cc1cc(C)c(NC(=O)CSc2cccc[n+]2[O-])c(C)c1	0.6
O=C1CCCC/C1=C/Nc1cccc(C(F)(F)F)c1	0.1
CCOC(=O)c1ccccc1NC(=O)C=C(C)C	-0.4
CC(C)(CO)NC12CC3CC(CC(C3)C1)C2	-1.3
O=C(Nc1ccc2oc(-c3ccncc3)nc2c1)c1ccc(F)cc1	-1.5
COc1ccc(-n2c(=S)[nH]c(=O)c3cccnc32)cc1	-0.3
CCOC(=O)N1CCN(C(=O)CNC(=O)c2nn(-c3ccc(OC)cc3)c(=O)c3ccccc23)CC1	14.8*	TTR inh HuH7=-17.7;TTR act confirm=1.4
CC1(C)COC(c2ccccc2Cl)OC1	0.1
CCCOc1ccc(N2C(=O)CC(SC(=NC)Nc3ccc(F)cc3)C2=O)cc1 (centres undefined)	0.5
COC(=O)C(CCSC)NC(=O)C(NC(=O)C1CCC(C)CC1)C(C)C (centres undefined)	-2.4
Cc1cc(C)c(C(=O)C[n+]2cccc(C(N)=O)c2)c(C)c1	13.7*	TTR inh HuH7=-8.7;TTR act confirm=-0.1
COc1ccc(C(C(=O)NCc2ccccc2)n2c(-c3ccncc3)nc3ccccc32)cc1 (centres undefined)	-0.1
COc1ccc(S(=O)(=O)CCC(=O)N2CCN(c3ccc(F)cc3)CC2)cc1	10.2*	TTR inh HuH7=-12.4;TTR act confirm=3.2
CCOc1cc(C(=S)N2CCOCC2)cc(Br)c1OS(=O)(=O)c1ccccc1	-2.1
O=C(CN1C(=O)NC2(CCCCC2)C1=O)NC1CCCc2ccccc21 (centres undefined)	1.8
C=CC[C@H](CC(=O)N[C@H](CO)Cc1ccccc1)C(=O)N[C@H](COC(=O)[C@@H](CC=C)CC(=O)OC(C)(C)C)Cc1c[nH]c2ccccc12	-5.7
SMILES	TTR transcr act	others
Cc1ccccc1Cn1cc(COC(=O)N2CCOCC2)nn1	0.4
Cc1ccc(OCc2nnc(SCC(=O)O)n2-c2ccccc2)cc1	1.3
Cc1ccc(N/C=C2\CCCCC2=O)nc1	9.9*	TTR inh HuH7=-8.5;TTR act confirm=-0.3
CC(C)(C)CC(C)(C)N1CNC(=S)NC1	0.5
Cc1cc(CN2C(=O)c3ccccc3C2=O)on1	15.1*	TTR inh HuH7=-6.8;TTR act confirm=-0.4
COC(=O)CSc1nc2ccccc2n1CC(=O)N(C(C)C)C(C)C	12.8*	TTR inh HuH7=-5.4;TTR act confirm=-1.3
CN(C)c1ccc(NC(=O)CSc2nnc(-c3cnccn3)n2C)cc1	0.2
Cc1cccc(NC(=O)CCCCCN2C(=O)[C@@H]3Cc4ccccc4CN3C2=O)c1	13.9*	TTR inh HuH7=-13.9;TTR act confirm=0.2
CC(C)c1nc(C(N)=O)c2[nH]c(=O)n(-c3ccc(F)cc3)c2n1	9.8*	TTR inh HuH7=-8.1;TTR act confirm=-1.5
CCc1nc2ccc(C(=O)NCCCN3CCCC3=O)cn2c1N(C)C(=O)c1cccc(OC)c1	-0.2
COc1cc(OC)cc(C(=O)OCC(=O)Nc2ccc(N3CCCCC3)cc2)c1	12.4*	TTR inh HuH7=0.1;TTR act confirm=0.7
C[C@@]12C(=O)N(CC3CCCO3)CC(=O)N1[C@H]1c3ccccc3OC[C@@H]1[C@@H]2c1ccccc1 (some centres undefined)	-2.6
CCCCNC(=O)C[C@H]1C[C@@]2(C(=O)OC)C(=C[C@H](C(C)C)O[C@@H]2C2CC2)N(CCc2ccc(OC)c(OC)c2)C1=O	0.2
Cc1ccc(NC(=O)C2CC3CCC2C3)c(C)c1 (centres undefined)	-0.1
Nc1cc(C(=O)N2CCN(c3cccc(Cl)c3)CC2)ccc1N1CC2CC(C1)c1cccc(=O)n1C2 (centres undefined)	-2.0
COc1cccc(C(=O)NCc2cccnc2)c1	-1.6
O=C(COC(=O)c1cc2ccccc2cc1O)NC(=O)NCc1ccco1	-0.7
